Measured values: PubChem BioAssay AID485298 (National Center for Advancing Translational Sciences (NCATS), 2010)
Values joined by “and” are separate entries in the source; they are usually repeats but may differ in a detail not shown here. Equal entries are not always repeated. Among all 320,000 compounds or so, about 740 (0.23%) were called active. Inconclusive results (about 2%) are left out. Calls come from the whole dose curve; as a rule, active = well fitted activation curve with a large enough effect; inconclusive = small, poorly fitted or top-dose-only effect; inactive = no such curve, though single readings can be large or run the other way. The entries come from a sample that favours actives as a whole. Some compounds were tested as several samples or in several runs, with calls that do not always agree.

Assay: qHTS Assay for Small Molecule Inhibitors of Mitochondrial Division or Activators of Mitochondrial Fusion; note: nearly all actives have a fitted effect of over 45% in size; for growth rescue (activation): % of control where 0% means no effect
Conditions: S. cerevisiae fusion-defective mutant growth rescue, CellTiterGlo 48 h; series mostly up to 46.1 µM; growth rescue (activation): at the top concentration
Summary of the method: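 Temperature-sensitive fusion-defective S. cerevisiae (e.g. fzo1-1, mgm1-5) were grown with compound in YPEG medium (3% ethanol, 3% glycerol) for 48 hours at 37C. Growth rescue was measured as viability by CellTiterGlo luminescence after 10 minutes at ambient.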
Potency is the fitted concentration of half-maximal effect.

SMILES | growth rescue (activation) | Potency
CCCCCc1ccc(-c2cn(Cc3ccc4ccccc4c3)nn2)cc1 | 1.57% (inactive) | –
Cc1cc(C(=O)Nc2nnc(C3CC3)s2)c(C)s1 | 8.28% (inactive) | –
CCCCN(C)CCCNC(=O)c1cc(-c2cccs2)nc2ccccc12 | -16.6% (inactive) | –
O=S(=O)(NC1CCN(S(=O)(=O)c2ccc3c(c2)OCCO3)CC1)c1c(F)cccc1F | 11.2% (inactive) | –
CSCCC(NS(=O)(=O)c1ccc(C)cc1)C(=O)N1CCCC1 (stereo unspecified) | – | 35.5 µM (active)
CCC1=Nc2cc(C(=O)NCCN3CCCC3)ccc2Sc2ccc(C)cc21 | -11.8% (inactive) | –
O=C(NCC(c1ccco1)S(=O)(=O)c1cccs1)c1ccc(F)cc1 (stereo unspecified) | -1.33% (inactive) | –
Cc1ccc(C2C=C(c3ccc(Cl)cc3)Nc3nc(NC(=O)CCC(=O)O)nn32)cc1 (stereo unspecified) | -2.35% (inactive) | –
Cc1cc(C)c(/C=C2\C(=O)Nc3ccccc32)[nH]1 | – | inactive and 16.4 µM (active)
COc1ccccc1-n1c(-c2ccc(C)cc2)cn2c3c(=O)n(C)c(=O)n(C)c3nc12 | 4.07% (inactive) | –
COc1cc(OC)cc(-c2c(-c3ccc(F)cc3)c3cc(-c4ccc5cc[nH]c5c4)ccc3n2C)c1 | 0.6% (inactive) | –
COc1ccc(CCNC(=S)N2CCN(S(=O)(=O)c3ccc(Cl)cc3)CC2)cc1 | -0.0364% (inactive) | –
COCCNC(=S)N/N=C/c1c(C)[nH]c2ccccc12 | -4.82% (inactive) | –
O=C(CNC(=O)c1ccc(F)cc1)c1ccccc1 | -3.34% (inactive) | –
Cc1nnnn1/C(=C\c1ccccc1)C(=O)OCC(=O)N1CC2(C)CC1CC(C)(C)C2 (stereo unspecified) | -8.27% (inactive) | –
CCOC(=O)[C@@H]1[C@H]2COc3ccc(Br)cc3[C@H]2N2C(=O)N(c3ccc(Cl)cc3)C(=O)[C@@]12C | 9.23% (inactive) | –

SMILES | growth rescue (activation) | Potency
CCc1ccc[n+](-c2nc([O-])sc2C=O)c1 | -6.48% (inactive) | –
Cc1ccc(NC(=O)CSc2sc3c(O)cc(=O)[nH]c3c2C#N)cc1C | -6.97% (inactive) | –
CCC(C)(C)n1nnnc1C(c1ccc(OC)c(OC)c1)N1CCN(C(=O)c2ccco2)CC1 (stereo unspecified) | 0.355% (inactive) | –
COc1cccc(C(=O)NCCS(=O)(=O)NCC2CCCO2)c1 (stereo unspecified) | -4.41% (inactive) | –
CC(=O)c1cccc(NC(=O)C2CCCN2S(=O)(=O)c2cccc3nsnc23)c1 (stereo unspecified) | -1.28% (inactive) | –
NC(N)=Nc1nc2ccc(Br)cc2c(=O)[nH]1 | 3.53% (inactive) | –
CC1(C)CC2CC(C)(CN2c2ncnc3ccc(Br)cc23)C1 (stereo unspecified) | – | 15.8 µM (active)
O=C(Nc1nnc(-c2ccccc2)o1)c1cc(-c2cccs2)nc2ccccc12 | – | 12.6 µM (active)
Cc1cc(-c2nnc(CCC(=O)NC(c3ccccc3)c3ccccc3)o2)no1 | 2.21% (inactive) | –
Cc1ccc(NC(=O)c2cc([N+](=O)[O-])ccc2Cl)c(O)c1 | -3.88% (inactive) | –
CC1CCN(C(=O)c2ccc(CSc3ccc(Cl)cc3)cc2)CC1 | 19.4% (inactive) | –
Cc1cccc(C(=O)Nc2ccc(-c3nc4ncccc4o3)cc2C)c1 | -9.84% (inactive) | –
CN(c1ccccc1)S(=O)(=O)c1cc(C(=O)Nc2nc3ccccc3[nH]2)ccc1Cl | – | 12.6 µM (active)
COC(=O)CN1C(=O)[C@H]2[C@@H](C3CC3)N3C(=O)CN(Cc4ccc(-c5ccccc5)cc4)C(=O)[C@@]3(Cc3ccccc3)[C@H]2C1=O | 4.79% (inactive) | –
CSCCC(NC(=O)c1ccco1)C(=O)Nc1cc(C)ccn1 (stereo unspecified) | 7.61% (inactive) | –
